IP6K1 inh – inhibitors of human IP6K1; Q92551; IP6K1 kinase, ADP-Glo luminescence, 2 h; hits give low values; activity change, % (series mostly up to about 58 µM); 140,000 compounds, 0.81% hits; AID 1645851; in the data active = activity change below about -25%
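ADP-Glo luminescence measures ADP made by human IP6K1 during a 2 h RT reaction with ATP/IP6 (mix at 1.3 mM/130 uM); top library doses 57.5 and 19.1 uM final.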
KDM5B inh – KDM5B demethylase inhibition. KDM5B demethylase, FDH-coupled NADH fluorescence (FDH is formaldehyde dehydrogenase). Potency, µM (highest dose often 57.7 µM), most hits filed as inhibitors. 220,000 compounds, 2.6% hits. AID 1347165; active = well fitted inhibition curve with a large enough effect; inconclusive = small, poorly fitted or top-dose-only effect; inactive = no such curve, though single readings can be large or run the other way; also: nearly all actives have a fitted effect of over 70% in size
Target sequence (Q9UGL1 whole entry, looked up): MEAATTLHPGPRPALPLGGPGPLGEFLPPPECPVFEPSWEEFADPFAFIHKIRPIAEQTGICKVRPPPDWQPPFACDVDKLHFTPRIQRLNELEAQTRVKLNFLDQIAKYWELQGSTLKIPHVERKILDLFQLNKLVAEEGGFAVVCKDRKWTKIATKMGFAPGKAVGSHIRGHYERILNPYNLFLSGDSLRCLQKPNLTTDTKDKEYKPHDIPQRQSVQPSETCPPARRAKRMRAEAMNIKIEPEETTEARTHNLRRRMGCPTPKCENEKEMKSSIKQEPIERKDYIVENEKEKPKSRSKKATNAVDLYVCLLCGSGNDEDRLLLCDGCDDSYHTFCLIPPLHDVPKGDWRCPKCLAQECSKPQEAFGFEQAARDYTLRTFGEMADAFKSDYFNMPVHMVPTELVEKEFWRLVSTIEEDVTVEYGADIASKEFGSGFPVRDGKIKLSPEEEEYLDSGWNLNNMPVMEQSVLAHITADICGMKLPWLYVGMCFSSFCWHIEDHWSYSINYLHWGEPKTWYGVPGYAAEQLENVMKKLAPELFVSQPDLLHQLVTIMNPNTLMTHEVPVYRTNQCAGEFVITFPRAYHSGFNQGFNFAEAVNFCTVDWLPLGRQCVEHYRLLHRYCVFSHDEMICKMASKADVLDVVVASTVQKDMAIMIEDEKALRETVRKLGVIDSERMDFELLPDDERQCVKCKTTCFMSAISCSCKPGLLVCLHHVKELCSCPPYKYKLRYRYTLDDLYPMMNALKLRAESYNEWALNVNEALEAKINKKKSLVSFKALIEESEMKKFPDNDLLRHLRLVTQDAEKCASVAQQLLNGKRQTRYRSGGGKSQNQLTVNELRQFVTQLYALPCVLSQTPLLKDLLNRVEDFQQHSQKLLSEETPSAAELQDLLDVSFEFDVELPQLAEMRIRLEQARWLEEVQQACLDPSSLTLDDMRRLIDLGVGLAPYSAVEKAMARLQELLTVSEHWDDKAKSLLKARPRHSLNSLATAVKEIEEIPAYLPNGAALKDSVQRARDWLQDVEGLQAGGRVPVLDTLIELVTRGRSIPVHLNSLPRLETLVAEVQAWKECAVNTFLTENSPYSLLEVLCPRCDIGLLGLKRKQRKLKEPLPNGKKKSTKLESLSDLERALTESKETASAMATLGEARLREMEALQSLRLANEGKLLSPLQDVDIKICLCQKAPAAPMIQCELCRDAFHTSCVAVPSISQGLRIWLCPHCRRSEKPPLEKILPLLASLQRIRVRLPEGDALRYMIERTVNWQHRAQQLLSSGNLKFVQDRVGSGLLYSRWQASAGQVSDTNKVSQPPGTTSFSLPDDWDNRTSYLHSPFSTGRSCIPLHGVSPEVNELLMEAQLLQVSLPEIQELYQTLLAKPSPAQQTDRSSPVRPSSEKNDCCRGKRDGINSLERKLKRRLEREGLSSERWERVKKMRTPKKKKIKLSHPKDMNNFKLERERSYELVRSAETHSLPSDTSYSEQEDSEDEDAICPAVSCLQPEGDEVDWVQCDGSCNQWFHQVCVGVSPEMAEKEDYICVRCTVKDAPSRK
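Coupled FDH/NAD⁺ fluorescence readout. KDM5BΔAP 200 nM final; compound titration, 10 min RT preincubation; substrate mix 12.5 µM H3K4me3, 25 µM 2-OG, 50 µM Fe(II), 100 µM ascorbate, 0.25 mM NAD⁺, 0.25 U/mL FDH; ΔRFU over 30 min.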
Large screens that a line does not name were inactive. Rows were chosen to be rich in hits. Some 2.7% of all compounds tested hit in one or more screens of this group.

COc1ccccc1CN1CC(CNC(=O)Nc2ccccc2)C2(C1)CN(c1ccccc1)C2 (stereo unspecified)	KDM5B inh inconclusive
COCCNc1ncc(-c2ccsc2)c2c1OCC2	KDM5B inh 35µM
Cc1ccc2cccc(NC(=O)COc3ccc(C)c(C)c3)c2n1	none (no result: IP6K1 inh)
Cc1cccc2c(=O)c(-c3ccc4c(c3)OCO4)c(NC(=O)CC(C)C)oc12	none (no result: IP6K1 inh)
O=C(O)c1cc(Cl)cc(Cl)c1Br	none (no result: IP6K1 inh)
O=C(c1cc2ccccc2cc1O)N1CCN(S(=O)(=O)c2ccc(Cl)cc2)CC1	none (no result: IP6K1 inh)
CC(C)c1noc(Cn2c(=O)c(C#N)cn(C3CC3)c2=O)n1	none (no result: IP6K1 inh)
O=c1c2nc(-c3ccsc3)ccc2ncn1-c1ccccc1	KDM5B inh 40µM
COc1ccc(C(=O)N2CCN3C(=O)c4cc(-c5ccc(Cl)cc5)ccc4NC(=O)[C@@H]3C2)cc1	KDM5B inh inconclusive
O=C(NCc1ccc(C(F)(F)F)cc1)[C@@H]1Cc2nc[nH]c2CN1Cc1ccc([N+](=O)[O-])cc1	none
O=C(Nc1cccc(F)c1)N1Cc2[nH]cnc2C[C@H]1c1nc(-c2ccc3c(c2)OCO3)no1	KDM5B inh inconclusive
CC(C)c1noc(-c2cccn3c(CNC(=O)CCc4ccccc4)nnc23)n1	KDM5B inh 14µM
COc1cncc(-c2nc(-c3c(C)noc3C)cc3c2cc(C)n3CCN(C)C)c1	KDM5B inh 40µM
Cc1ccc(CCC(=O)Nc2cccc3cccnc23)cc1	none (no result: IP6K1 inh)
O=C(CC[C@@H]1CNC(=O)[C@@H]2C[C@H](NCc3ccccc3)CN12)NCc1ccccc1	none
CC(C)c1nc2nccc(-c3cc4ccccc4o3)n2n1	none
CNC(=O)c1ccc(Cn2ccn3nc4c(c3c2=O)CCCC4)cc1	none
COc1ccc(-c2cnc3n[nH]c(-c4ccc(F)cc4C)c3n2)cn1	KDM5B inh 28µM
COCCNC(=O)c1cc(-c2ccc(C(F)(F)F)cc2)nc2c1cnn2C	none (no result: KDM5B inh)
CC1=C[C@@H](CN2CCC[C@H]2CO)[C@H](C(C)C)C[C@H]1Cc1nnc(-c2ccc(N(C)C)cc2)o1	KDM5B inh 11.2µM
COc1cncc(Nc2ncc(-c3c(C)noc3C)c3c2OCC3)c1	KDM5B inh inconclusive
CCCNc1c(NC(=O)c2ccc(OC)c(OC)c2)c(=O)oc2ccccc12	none (no result: IP6K1 inh)
O=C(NC1CC1)c1nc[nH]c1C(=O)NC1CCCCNC1=O (stereo unspecified)	none (no result: IP6K1 inh)
O=C(O)CCC(=O)N[C@H]1CCN2C(=O)c3cc(/C=C/c4ccccc4)ccc3NC(=O)[C@H]12	KDM5B inh 39.8µM
COc1ccccc1-c1nc(C(=O)NCCc2ccc(Cl)cc2)n2ccccc12	KDM5B inh 79.4µM
CCCC(O)CN1CCC(=O)N(Cc2ccccc2)Cc2cc3c(cc21)OCO3 (stereo unspecified)	none (no result: KDM5B inh)
O=C1Nc2ccc(-c3ccccc3)cc2C(=O)N2CC[C@H](NS(=O)(=O)c3cccs3)[C@@H]12	none
COc1cccc(NC(=O)c2cnc3c(c2)N(Cc2ccccc2)CCC3)c1	KDM5B inh 32µM
O=C(O)c1ccnc(-c2ccnc(NCCc3noc(C4CCC4)n3)n2)c1	KDM5B inh 28.2µM
O=C(NCc1ccccc1)C1CCCN(c2ccnc3ccnn23)C1 (stereo unspecified)	none (no result: KDM5B inh)
COC(=O)[C@@H]1Cc2ncn(Cc3ccc(Cl)cc3)c2CN1S(=O)(=O)c1ccc(OC)cc1	none
COc1ccc(CNC(=O)c2ccc(Cn3ccn4nc5c(c4c3=O)CCCC5)cc2)cc1	KDM5B inh inconclusive
CN(c1ccccc1)c1ccc2nnc(-c3cc(C(=O)NCc4cccnc4)ccn3)n2n1	KDM5B inh 35µM
COc1ccccc1-c1[nH]nc2ncc(-c3ccccc3C)nc12	KDM5B inh 32µM
COCCNC(=O)c1ccc2c(c1)N(C)C(CC(=O)N1CCC(N)CC1)CO2 (stereo unspecified)	KDM5B inh 28.2µM
CN1CCOc2nc(-c3cccc(OC(F)(F)F)c3)ncc2C1=O	none
O=C(N[C@H]1CCN2C(=O)c3ccccc3NC(=O)[C@H]12)C1CCCC1	none
COc1ccc2cc(CNC(=O)Cc3n[nH]c(=O)c4ccccc34)ccc2c1	none (no result: IP6K1 inh)
CCCCc1ccc(CC(=O)NCc2coc(-c3cccs3)n2)cc1	none (no result: IP6K1 inh)
Cc1ccc(CN(C(=O)CCc2cccs2)C2CC2)cc1	none (no result: IP6K1 inh)
O=C1[C@H]2CN(Cc3ccc(F)c(Cl)c3)C[C@H]2C(=O)N1CCc1ccccc1	KDM5B inh 12.6µM
COc1ccc2[nH]c3c(c2c1)CCNC31CCN(C(=O)c2cnccn2)CC1	none
COC(=O)[C@@H]1Cc2c([nH]c3ccccc23)[C@H]2C[C@@H](NCCNC(C)=O)C[C@@H](c3ccc(C(F)(F)F)cc3)N21	none
Cc1ccccc1-c1noc(-c2ccc(NC(C)c3cnn(C)c3)nc2)n1 (stereo unspecified)	KDM5B inh 28µM
Cc1cc(C)c2c(=O)cc(C(=O)Nc3nnc(C)s3)oc2c1	none (no result: IP6K1 inh)
COc1ccnc(-c2nnc3ccc(N4CCc5ccccc5CC4)nn23)c1	KDM5B inh 31.6µM
CC(C)/C(=N/O)c1ccc(OCCOc2ccc(/C(=N\O)C(C)C)cc2)cc1	none (no result: IP6K1 inh)
CCOc1cc(-c2noc(-c3nnn4c3COC(c3ccc(Cl)cc3)C4)n2)ccc1OC (stereo unspecified)	KDM5B inh inconclusive
CCN(CC)CCNC(=O)C(=O)Nc1cccc2[nH]ccc12	none (no result: IP6K1 inh)
Cc1cc(-n2c(C)cc(-c3csc(N)n3)c2C)no1	none (no result: IP6K1 inh)
CCC(=O)Nc1c(C)cc(C)cc1C	none (no result: IP6K1 inh)
COc1ccc(CCNC(=O)c2ccc(Cn3ccn4nc5c(c4c3=O)CCCC5)cc2)cc1OC	KDM5B inh 28µM
COc1cccc(CC2(CO)CCCN(c3ccc(-c4nccn4C)nn3)C2)c1 (stereo unspecified)	KDM5B inh 20µM
CCOC(=O)C1CCN(C(=O)c2cc(-c3ccc(OC)cc3)nc3c2cnn3C)CC1	none (no result: KDM5B inh)
O=C(Nc1nc2ccc(F)cc2s1)c1nc(S(=O)(=O)Cc2ccccc2)ncc1Cl	IP6K1 inh -40, KDM5B inh inconclusive
COc1ccnc(-c2nnc3ccc(N4C[C@@H](C)O[C@@H](C)C4)nn23)c1	none
Cn1c(=O)n(CC(=O)N2CCCCCC2)c(=O)c2cc(S(=O)(=O)N3CCCCC3)ccc21	none (no result: IP6K1 inh)
Cc1ccc(NC(=O)c2ccc(Cn3ccn4nc5c(c4c3=O)CCCC5)cc2)cc1C	KDM5B inh 25µM
CN(C)c1ccc(CN2CCNc3cnc(-c4ccccc4)cc3C2)cc1	KDM5B inh inconclusive
O=C(CCC1CCCC1)N1CCN(c2nc3ccccc3o2)CC1	none (no result: IP6K1 inh)
CCN(CC(=O)Nc1ccc(NC(C)=O)cc1)Cc1nc2ccccc2o1	none (no result: IP6K1 inh)
O=C(C1CCCCC1)N1CC[C@](O)(c2ccccc2)[C@H](N2CCCC2)C1	KDM5B inh 8.9µM
O=C(NC1CCN(c2nccc(Nc3ccccc3F)n2)CC1)c1ccc(F)cc1	none (no result: KDM5B inh)
C[S+](=O)([O-])Nc1cccc(-c2cc(-c3cccnc3)c3cncn3c2)c1	KDM5B inh 35µM
COc1ccc(CCNC(=O)CCc2c(C)noc2C)cc1OC	none (no result: IP6K1 inh)
Cc1nn2c(N3CCC(O)C3)cc(-c3ccccc3)nc2c1C (stereo unspecified)	KDM5B inh 28.2µM
O=C(O)c1cccc(C2CCCN(C(=O)c3ccc4c(c3)ncn4CCO)C2)c1 (stereo unspecified)	none
COc1cccc(-c2ccc3c(n2)CNC(=O)CO3)c1	KDM5B inh 32µM
N#C/C(=C/c1sc2ccccc2c1Cl)C(=O)NC1CC1	none (no result: IP6K1 inh)
Cn1ncc2c(C(=O)Nc3ccccc3Cl)cc(-c3cccc(C(F)(F)F)c3)nc21	none (no result: KDM5B inh)
O=C(O)Cn1cc(C(C(=O)O)N2CCN(Cc3cccnc3)CC2)c2ccc(Br)cc21 (stereo unspecified)	none (no result: IP6K1 inh)
COC(=O)CNC(=O)C1CCc2nnc(C3CCN([S+](=O)([O-])c4ccccc4)CC3)n21 (stereo unspecified)	none
Cc1ccc(-n2c(SCC(=O)Nc3ccc(Br)cc3F)nc3c(=O)[nH]cnc32)cc1	none (no result: IP6K1 inh)
